Screens deposited in PubChem by Sanford-Burnham Center for Chemical Genomics.
APOBEC3G inh – inhibitors of human APOBEC3G DNA deaminase | recombinant A3G, ssDNA deamination FAM/TAMRA fluorescence | inhibition, % at 20 µM | 330,000 tested, 0.28% active | AID 493012;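 active means inhibition of at least 40% at 20 µM, with no more than 30% in the related APOBEC3A deaminase screen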;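 further: plate controls were DMSO wells with A3G for no effect and wells lacking A3G enzyme for full effect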
NPR1 activator – GC-A (human) enzyme activation; AID 1671463; HEK293 GC-A cells, cGMP TR-FRET, EC30 ANP; 0% at EC30 ANP, 100% saturating ANP; 370,000 tested, 0.14% active; P16066; activation, % at 10 µM; in the data active means activation above about 40%
Target sequence (P16066 whole entry, looked up): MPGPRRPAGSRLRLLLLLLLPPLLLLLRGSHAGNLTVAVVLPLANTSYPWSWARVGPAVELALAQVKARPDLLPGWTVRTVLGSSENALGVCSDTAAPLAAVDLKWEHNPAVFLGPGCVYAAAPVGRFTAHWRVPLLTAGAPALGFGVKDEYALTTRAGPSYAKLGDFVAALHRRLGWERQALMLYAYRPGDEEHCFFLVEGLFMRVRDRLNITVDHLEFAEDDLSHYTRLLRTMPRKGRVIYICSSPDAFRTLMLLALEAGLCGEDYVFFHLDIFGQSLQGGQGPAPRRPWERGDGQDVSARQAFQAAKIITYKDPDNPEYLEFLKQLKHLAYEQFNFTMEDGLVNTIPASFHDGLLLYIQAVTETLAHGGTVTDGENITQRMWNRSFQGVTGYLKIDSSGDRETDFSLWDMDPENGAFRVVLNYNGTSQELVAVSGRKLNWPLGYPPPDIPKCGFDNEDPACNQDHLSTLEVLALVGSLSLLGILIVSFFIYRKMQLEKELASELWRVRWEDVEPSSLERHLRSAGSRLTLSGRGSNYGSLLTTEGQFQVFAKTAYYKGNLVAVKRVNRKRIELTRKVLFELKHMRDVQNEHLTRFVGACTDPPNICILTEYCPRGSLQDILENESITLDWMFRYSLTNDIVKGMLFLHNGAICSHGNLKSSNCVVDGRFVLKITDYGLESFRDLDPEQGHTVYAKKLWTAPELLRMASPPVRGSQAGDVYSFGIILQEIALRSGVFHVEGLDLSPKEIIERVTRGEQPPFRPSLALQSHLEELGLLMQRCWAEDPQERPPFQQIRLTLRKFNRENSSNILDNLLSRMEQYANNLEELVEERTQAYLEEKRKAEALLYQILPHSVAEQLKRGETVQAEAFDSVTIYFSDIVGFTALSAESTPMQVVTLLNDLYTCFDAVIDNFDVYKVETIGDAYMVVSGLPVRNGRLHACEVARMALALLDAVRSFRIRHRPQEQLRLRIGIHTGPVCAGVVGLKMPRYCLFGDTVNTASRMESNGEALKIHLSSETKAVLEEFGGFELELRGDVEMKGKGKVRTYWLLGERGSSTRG
A3A deaminase – human APOBEC3A DNA deaminase inhibition; P31941; recombinant A3A, FAM/TAMRA ssDNA deamination fluorescence; inhibition, % at 20 µM; 330,000 tested, 0.41% active;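 active means at least 40% inhibition at 20 µM here, with at most 30% in a related deaminase screen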;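 further: plate controls were A3A with DMSO for no effect and wells lacking A3A enzyme for full effect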
Neddyl block – cullin neddylation inhibition; P61081+Q13564; TR-FRET cullin neddylation, biochemical; inhibition, % at 25 µM; 360,000 tested, 0.58% active; AID 651699; in the data active means inhibition above about 36%
PfG6PD inh – PfG6PD (Plasmodium falciparum) enzyme inhibition. PfGluPho enzyme, NADPH resazurin-diaphorase fluorescence. inhibition, % at 20 µM. 350,000 tested, 0.78% active. AID 504690;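 active means inhibition reaching at least a set limit at 20 µM in the primary screen, cut at about 59% in these data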;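 further: 0% = DMSO wells with substrate and 100% = DMSO wells lacking glucose-6-phosphate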
GC-B act – GC-B (human) receptor activation; P20594; HEK293-GC-B cells, CNP EC30, cGMP TR-FRET; 0% at EC30 CNP, 100% saturating CNP; activation, % at 10 µM; 370,000 tested, 0.11% active;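 active means activation at 10 µM reaching about 35% in either raw or pattern-adjusted values, limit read from the data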
PfG6PD confirm – confirmation of Plasmodium falciparum G6PD inhibitors; AID 504753; 2,400 tested, 34% active; inhibition, % at 20 µM; recombinant PfGluPho, NADPH-diaphorase-resazurin fluorescence; shares compounds with PfG6PD inh;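 active means inhibition of at least 50% at 20 µM in any single replicate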;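 further: 0% = DMSO with substrate and 100% = DMSO lacking glucose-6-phosphate substrate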
Diaph ctr 10uM – inhibits diaphorase or oxidizes, flagging false PfG6PD hits. diaphorase-coupled resazurin reduction, fluorescence, NADPH 10 uM. inhibition, % at 20 µM. 820 tested, 39% active. shares compounds with PfG6PD inh;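 active means average inhibition reaching 50% or more with the compound at 20 µM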;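 further: resorufin red fluorescence formed as diaphorase reduces resazurin using NADPH; 0% = DMSO with enzyme and 100% = DMSO without enzyme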
Diaph ctr 30uM – counter-screen for P. falciparum G6PD inhibitors: diaphorase inhibitors, oxidizers. 820 tested, 29% active. shares compounds with PfG6PD inh. Diaphorase/resazurin coupled assay, resorufin fluorescence, 30 uM NADPH. AID 504863. inhibition, % at 20 µM;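 active means inhibition averaging 50% or more, tested at 20 µM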;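 further: 0% = DMSO with enzyme and 100% = DMSO wells lacking diaphorase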
* marks the source's active call; other numbers are inactive results; · = not tested or not shown. The list is not random: actives were taken first. Their share in the collection is about 2%.

SMILES	APOBEC3G inh	NPR1 activator	A3A deaminase	Neddyl block	PfG6PD inh	GC-B act	PfG6PD confirm	others
Cc1cccc(-c2cccc3c4c([nH]c23)[C@@H]2C[C@H](N(C)C(=O)Nc3ccccc3)[C@H]([C@H](C)O)CN2CC4)c1	·	-2	·	·	·	-5	·
COc1ccc(C(CNC(=O)c2oc3ccc(Br)cc3c2C)N2CCCCC2)cc1 (stereo unspecified)	-2	-13	3	-130	16	-4	·
CC(COc1cccc(C#N)c1)CN1CCC(C(O)(c2ccccc2)c2ccccc2)CC1 (stereo unspecified)	·	-20	·	·	·	-16	·
COC(=O)N1C[C@H](OCc2ccccc2)[C@H]2C[C@@H]1c1ccccc1O2	·	-2	·	·	·	3	·
COc1cccc(CC(=O)Nc2sc3c(c2C(N)=O)CCCC3)c1	-1	6	0	-165	6	-3	·
O=C(COc1cccc(C(F)(F)F)c1)N1CCN(c2ccc(O)cc2)CC1	27	-1	3	4	61*	-5	1
CC(=O)c1cccc(NC(=O)c2cnn(-c3ccccc3)c2C)c1	4	1	-1	12	75*	-2	51*	Diaph ctr 10uM=41;Diaph ctr 30uM=35
O=c1[nH]c(CN2CCN(c3ccc(O)cc3)CC2)nc2scc(-c3ccc(Cl)cc3)c12	-3	6	-2	-5	78*	3	22
CCN(CC)C(=O)CC[C@H]1CC[C@]2(CCCN(C(=O)c3ccc4ccccc4n3)C2)O1	·	1	·	·	·	-10	·
Cc1cc(S(=O)(=O)ON2C(=O)c3ccccc3C2=O)ccc1F	·	40*	·	15	65*	35	6
CCOc1ccccc1C(=O)Nc1ccc(S(=O)(=O)Nc2nccc(C)n2)cc1	-5	4	-1	21	73*	0	14
COc1ccc(-c2ccc(-c3nnn(CC(C)=O)n3)cc2)cc1	-4	4	-2	8	-9	-2	·
CC(C)CNc1cccc2c1S(=O)(=O)N(Cc1cn(Cc3ccc(C(F)(F)F)cc3)nn1)Cc1ccccc1O2	·	3	·	·	·	9	·
Clc1ccc2nc(-c3ccc(Cl)nc3)[nH]c2c1	-8	5	-1	18	110*	8	55*	Diaph ctr 10uM=71*;Diaph ctr 30uM=57*
CCSc1nc2c([nH]1)c(=O)n(C)c(=S)n2C	·	3	·	0	62*	0	41
C[C@H]1C2CC(OC(=O)Nc3ccc(F)cc3)C(C2)[C@H]2CCCCN21 (stereo partly specified)	·	0	·	·	·	3	·
COC(=O)[C@]12C[C@H](CC(=O)NCc3cccs3)C(=O)N(Cc3ccco3)C1=C[C@H](COCc1ccccc1)O[C@@H]2C	·	-2	·	·	·	3	·
Cc1ccc(S(=O)(=O)Oc2cccc(/C=N/Nc3ccc(C(=O)O)cc3)c2)cc1	-7	-2	-3	31	98*	-1	67*	Diaph ctr 10uM=60*;Diaph ctr 30uM=49
CC(C)CN1C(=O)[C@]2(CC(=O)N(C)C2c2ccccc2)c2cc(-n3cc(C4=CCCCC4)nn3)ccc21 (stereo partly specified)	·	-2	·	·	·	13	·
CCCCCn1c(N2CCC(Cc3ccccc3)CC2)nc2c1c(=O)[nH]c(=O)n2C	3	·	3	-13	66*	·	-12
Cc1ccc(C2CCC3(CCC(=O)N3CCO)CC2)cc1 (stereo unspecified)	·	2	·	·	·	9	·
COc1ccc(F)cc1S(=O)(=O)Nc1ccc(C)cc1	-5	-1	-5	-6	63*	-5	37
COc1ccc(N=Cc2[nH]c3ccccc3c2O)cc1	-5	-7	2	-16	59*	3	15
Cc1cc(C)c(C)c(S(=O)(=O)Nc2ccccc2N2CCOCC2)c1C	-5	-15	-1	-15	65*	-9	14
CC1=CC(C)(C)Nc2ccc(OC(=O)CN3C(=O)c4ccccc4C3=O)cc21	-6	-1	-1	34	75*	-1	35
SMILES	APOBEC3G inh	NPR1 activator	A3A deaminase	Neddyl block	PfG6PD inh	GC-B act	PfG6PD confirm	others
O=C(CNc1ccc2c(c1)OCO2)N/N=C\c1cn(Cc2ccccc2)c2ccccc12	-1	-3	-2	-2	67*	1	51*	Diaph ctr 10uM=-10;Diaph ctr 30uM=16
COC(=O)[C@]12C[C@H](CC(=O)N3CCC(c4ccccc4)CC3)C(=O)N(Cc3ccc(Cl)cc3Cl)C1=C[C@H](C(C)(C)C)O[C@@H]2C	·	-1	·	·	·	6	·
O=C1COc2ccc(-c3csc(NCCc4ccccc4)n3)cc2N1	3	-2	-5	-9	61*	-8	9
COc1ccc(N/C=C2\CCc3ccccc3C2=O)cc1	8	-1	-4	0	91*	-1	46
OC(c1ccccc1)(c1ccccc1)C1CCN(CCCOc2ccc(OC(F)(F)F)cc2)CC1	·	-8	·	·	·	1	·
CC(C)=CCOc1c2ccoc2cc2oc(=O)ccc12	-10	1	-5	-6	72*	0	31
CN1CCCCC(NC(=O)c2ccc(F)cc2)C1=O (stereo unspecified)	·	1	·	·	·	0	·
CCOc1ccc2c(c1)C(C)=CC(C)(C)N2	-7	2	-2	·	90*	-2	33
C=CCN1C=C2C(=O)C(C)(OC(=O)CCC(=O)OC)C(=O)C(Br)=C2C=C1c1ccc(OC)cc1 (stereo unspecified)	-3	·	-1	-41	86*	·	55*	Diaph ctr 10uM=40;Diaph ctr 30uM=36
COc1ccc(NCc2cc3ccccc3[nH]c2=O)cc1	-2	0	-3	16	25	-1	·
COc1cc(SC)ccc1C(=O)Nc1ccc(C)cc1	-11	-3	-2	-13	61*	-5	22
O=C(COC(=O)c1ccc2c(c1[N+](=O)[O-])C(=O)c1ccccc1C2=O)NC1CC1	-4	17	2	-31	60*	1	54*	Diaph ctr 10uM=26;Diaph ctr 30uM=28
CN1CCCCCC1=Nc1ccc([N+](=O)[O-])cc1	-13	1	-4	-20	1	2	·
Nc1cc(N)c(OCC(F)(F)F)cc1OCC(F)(F)F	8	·	2	-23	99*	·	94*	Diaph ctr 10uM=34;Diaph ctr 30uM=22
COc1cc(-n2c(C)nc3cc(C(=O)N4CCCN(C(C)=O)CC4)ccc32)cc(OC)c1OC	·	1	·	·	·	-5	·
COc1cccc(C2=Nc3cccc4cccc(c34)N2)c1	7	9	1	-27	73*	5	38
Cc1ccc2nc(-c3ccc(NC(=S)NC(=O)C(C)C)cc3)sc2c1	-1	15	-2	-75	-1	-1	·
COC(=O)CCC(=O)OC1(C)C(=O)C2=CN(c3ccc(OC)cc3)C(c3ccc(OC)cc3)=CC2=C(Br)C1=O (stereo unspecified)	-11	·	-1	-17	71*	·	48*	Diaph ctr 10uM=31;Diaph ctr 30uM=24
COc1ccc(N2C=C3C(=O)C(C)(OC(=O)CCc4ccccc4)C(=O)C=C3C=C2c2ccc(C#N)cc2)cc1 (stereo unspecified)	-6	2	-1	-20	69*	-3	4
CCC(C)NC(=O)CNc1nnnn1-c1ccccc1 (stereo unspecified)	·	-4	·	·	·	-8	·
CCn1c2ccccc2c2cc(NC(=O)COC(=O)c3cccc(F)c3)ccc21	·	-10	·	·	·	-14	·
